# In PubChem BioAssay (EPA / NIEHS):
# Calls of active or inactive are those of the source. Rule for the calls: active = hit-call score of the fitted dose curve at least 0.9, where 1 is the maximum; inactive = score below 0.9.
# Molecular target: Retinoic acid receptor alpha (Homo sapiens) (UniProt P10276)
# Assay: ATG_DR5_RAR_CIS: Attagene CIS-FACTORIAL HepG2 Assay for human Retinoic Acid Receptor Alpha (RARE), DR5 submotif (AID 2282934);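 for AC50: reporter responds to endogenous RAR alpha beta and gamma in HepG2 not RARA alone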
# Conditions: HepG2 Attagene cis-factorial RARE DR5 reporter, mRNA; actives raise or lower the signal
# Experimental: ATG_CIS is a cell-based, multiplexed-readout assay that uses HepG2, a human liver cell line, with measurements taken at 24 hours after chemical dosing in a 24-well plate.ATG_DR5_RAR_CIS is one of 52 assay component(s) measured or calculated from the ATG_CIS assay. It is designed to make measurements of mRNA induction, a form of inducible reporter, as detected with fluorescence intensity signals by Reverse transcription polymerase chain reaction (RT-PCR) and Capillary electrophoresis technology.Data from the assay component ATG_DR5_RAR_CIS was analyzed into 1 assay endpoint. This assay endpoint, ATG_DR5_CIS, was analyzed with bidirectional fitting relative to DMSO as the negative control and baseline of activity. Using a type of inducible reporter, measures of mRNA for gain or loss-of-signal activity can be used to understand the reporter gene at the transcription factor-level as they relate to the gene RARA and RARB and RARG. Furthermore, this assay endpoint can be referred to as a primary readout, because this assay has produced multiple assay endpoints where this one serves a reporter gene function. To generalize the intended target to other relatable targets, this assay endpoint is annotated to the nuclear receptor intended target family, where the subfamily is non-steroidal.
# Human liver HepG2 cells are transiently transfected with multiple reporter transcription units (MRTUs) in 6-well plates using FuGene 6 reagent (Roche; 3 ml FuGene/1 mg DNA). The MRTU constructs are regulated by a cis-regulating element (promoter). […] A major difference between the CIS and TRANS system is that in CIS activities of endogenous TFs are measured, whereas the TRANS assay evaluates changes in activities of exogenous, chimeric NR-Gal4 proteins. […] At the end of 24 hour incubation, total RNA was isolated using TriZol reagent (Invitrogen). The isolated RNA is then reverse-transcribed using oligo(dT) primer and Mo-MLV reverse transcriptase (Invitrogen) with DNAse I (Ambion) treatment for 30 min. The one-tenth of the produced cDNA was amplified by PCR using Taq DNA polymerase (Invitrogen) and two reporter sequence-specific primers. The PCR products were fluorescently labeled by primer extension with 6-arboxyfluorescein (6-FAM) 5'-labeled reporter sequence-specific primer (2 min at 95 C, 20 s at 68 C and 10 min at 72 C) and these products were digested with 5U of HpaI (New England Biolabs) for 2h at 37 C. The fragments were purified using Qiaquick PCR columns (Qiagen), analyzed on an ABI 3130xL genetic analyzer (Applied Biosystems) with peak positions identified by using a set of X-rhodamine (ROX)-labeled MapMarker1000 molecular weight standards (BioVentures). The raw capillary electrophoresis data was processed using Attagraph software (Attagene).
# Retinoic acid receptor alpha (Homo sapiens), sequence (P10276 whole entry, looked up): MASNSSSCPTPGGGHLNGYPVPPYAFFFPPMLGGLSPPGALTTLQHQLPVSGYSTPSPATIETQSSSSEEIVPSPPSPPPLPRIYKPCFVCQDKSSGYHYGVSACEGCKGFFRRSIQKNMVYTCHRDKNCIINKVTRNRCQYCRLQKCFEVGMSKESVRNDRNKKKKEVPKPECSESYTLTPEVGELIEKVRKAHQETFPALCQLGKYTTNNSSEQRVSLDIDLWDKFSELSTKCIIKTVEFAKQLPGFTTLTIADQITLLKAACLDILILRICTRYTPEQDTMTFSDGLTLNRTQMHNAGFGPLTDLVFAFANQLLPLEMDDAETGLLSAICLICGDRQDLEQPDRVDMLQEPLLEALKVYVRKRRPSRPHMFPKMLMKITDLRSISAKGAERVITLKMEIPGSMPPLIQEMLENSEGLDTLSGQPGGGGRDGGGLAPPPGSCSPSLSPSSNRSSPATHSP
Structure (SMILES),outcome,AC50
C=CC[N+](C)(C)CC=C,inactive,
CCCOCC(C)O (stereo not given),inactive,
CCCCCCCCCCCCN(CCCCCCCCCCCC)CCCCCCCCCCCC,inactive,
CC(C)C[C@H]1C(=O)N2CCC[C@H]2[C@]2(O)O[C@](NC(=O)[C@@H]3C=C4c5cccc6[nH]c(Br)c(c56)C[C@H]4N(C)C3)(C(C)C)C(=O)N12,inactive,
O=C1CCCCCCCCCCOCCCCO1,inactive,
CC(C)=CCCC(C)=CCCC(C)=CCO,inactive,
NCCCCCCN,inactive,
CCCCC[Si](OCC)(OCC)OCC,inactive,
Cc1cccc(Nc2ccccc2C(=O)O)c1C,inactive,
CC1CCC(C(C)CS)CC1S (stereo not given),inactive,
Cc1ccc2ccccc2n1,inactive,
C/C=C(\C)C(=O)OCc1ccccc1,inactive,
O=c1oc(=O)c2cc3c(=O)oc(=O)c3cc12,inactive,
CC1(C)OC[C@@H]2O[C@@]3(C(=O)O)OC(C)(C)O[C@H]3[C@@H]2O1,inactive,
CNC[C@H](O)c1cccc(O)c1,inactive,
CCCCCCOC(=O)CCCCC,inactive,
CCCCOCCOCCSC#N,inactive,
CCC(C)CCCC(C)(C)O (stereo not given),inactive,
CC1(CO)CN(c2ccccc2)NC1=O (stereo not given),inactive,
CCCC[n+]1ccccc1,inactive,

Structure (SMILES),outcome,AC50
CCCCC(CC)COC(=O)/C=C\C(=O)OCC(CC)CCCC (stereo not given),,100 µM (active)
O=S(=O)(O)NC1CCCCC1,inactive,
C=CC(=O)OCCOCCOCC,inactive,
CCCCCC(CO)CCC (stereo not given),inactive,
CCN(CC)c1ccc(C(=C2C=CC(=[N+](CC)CC)C=C2)c2ccc(S(=O)(=O)O)cc2S(=O)(=O)[O-])cc1,inactive,
O=C(O)CCCCCCCC(=O)O,inactive,
CN1Cc2c(N)cccc2C(c2ccccc2)C1 (stereo not given),inactive,
CCN(CC)CCOC(=O)c1ccc(N)cc1,inactive,
CCCCCCCCCCCCCCCCCC(=O)OCC(CC)CCCC (stereo not given),inactive,
CC1CC(OC(=O)c2ccccc2O)CC(C)(C)C1 (stereo not given),inactive,
CCCCCCCCCCCCCCCC(=O)O,inactive,
O=C[C@H](O)[C@H](O)[C@H](O)CO,inactive,
CCCCCNCCCCC,inactive,
C=C[C@@H](C)CCC=C(C)C,inactive,
C[C@H]1C[C@@H]2[C@H]([C@@H](O)C[C@@]3(C)[C@H]2CC[C@]3(O)C(=O)CO)[C@@]2(C)C=CC(=O)C=C12,inactive,
O=C(O)CN(CCN(CC(=O)O)CC(=O)O)CCN(CC(=O)O)CC(=O)O,inactive,
COc1ccc(NC(=O)CC(C)=O)cc1,inactive,
CSc1nc(NC2CC2)nc(NC(C)(C)C)n1,inactive,
CC(=O)c1c(C)cc(C(C)(C)C)cc1C,inactive,
O=C1CCCCCCCCCCCCCCO1,,100 µM (active)
